In PubChem BioAssay AID463173 (ICCB-Longwood Screening Facility, Harvard Medical School, 2010):
Among all 52,000 compounds or so, about 4,300 (8.3%) were called active. The sample as a whole holds a higher share of actives than the screen did. A number with no mark means an inactive call. Rule as the data show it: active = survival mostly below about 52% (no sharp cut-off); inactive = mostly above about 56%.

Each compound was assayed on DeltatarO mutant (assay: S. aureus survival, RN4220 and DeltatarO strains – OD600, teichoic acid synthesis inhibitors, primary screen (AID 463173)). Settings: S. aureus RN4220 wild type/DeltatarO growth, OD600, 18 h, hits give low values, screened at 18.75 µg/mL (by protocol).

| SMILES | survival |
| --- | --- |
| COc1ccc(CNC(=O)C(CC(C)C)N2Cc3ccccc3C2=O)cc1 (configuration not stated) | 126% |
| CCOc1ccccc1NC(=O)c1cc2ccc3cccnc3c2[nH]1 | 37% (active) |
| COc1ccc(CCNC(=O)c2cc3c(s2)-c2ccccc2OC3)cc1OC | 49% |
| COc1ccc(N2CCN(Cc3cc(=O)oc4ccc(OC)cc34)CC2)cc1 | 86% |
| CCN1CCN(C(=O)Cn2ncc3c4ccccc4n(Cc4ccccc4F)c3c2=O)CC1 | 95% |
| CC(C)C(=O)Nc1nc2c(s1)CC(C(C)(C)C)CC2 (configuration not stated) | 92% |
| COc1ccc(Cn2nnc3c(=O)[nH]c(C4CCN(C(=O)c5ccc(C)cc5)CC4)nc32)cc1OC | 24% (active) |
| COC(=O)c1ccccc1NC(=O)CCCS(=O)(=O)c1nc(-c2ccccc2OC)cc(C(F)(F)F)n1 | 87% |
| COc1cccc(CNC(=O)CCCn2ncn3c(cc4occc43)c2=O)c1OC | 119% |
| CCOc1ccc(CNC(=O)c2ccc3[nH]c(C)c(C)c3c2)cc1OC | 67% |
| COc1ccccc1N1CCN(c2ncnc3c2nc2n3CCCC2)CC1 | 67% |
| CCc1nc2ccccc2n1CCCCOc1ccccc1C | 0% (active) |
| Cc1cccc(C(=O)NNc2ncnc3c2cnn3-c2ccc(C)cc2C)c1 | 106% |
| CCOC(=O)c1c(-c2ccc(C)cc2)csc1NC(=O)c1nc(SC(C)C)ncc1Cl | 61% |
| CCOC(=O)c1nc(Nc2cccc(C)c2)c2ccccc2n1 | 75% |
| CN(C)S(=O)(=O)c1ccc(C(=O)NCCSc2c(-c3ccc(Br)cc3)[nH]c3ccccc23)cc1 | 74% |
| Cc1ccc(C(=O)Nc2cccc(O)c2)cc1S(=O)(=O)N1CCCCCC1 | 79% |
| Cc1ccc(CSc2ncc(Cl)c(C(=O)Nc3nnc(C)s3)n2)cc1 | 32% (active) |
| CN(Cc1ccccc1)S(=O)(=O)c1ccc(F)c(C(=O)Nc2cccc(Cl)c2Cl)c1 | 134% |
| O=C(Nc1nnc(S(=O)(=O)N2CCCc3ccccc32)s1)c1ccccc1 | 27% (active) |
| CNC(=O)C1CCC(Cn2c(=O)c3sccc3n(CC(=O)Nc3ccccc3)c2=O)CC1 (configuration not stated) | 75% |
| CC(C)CNc1ncnc2onc(-c3ccc(Cl)cc3)c12 | 71% |
| O=C(NCc1ccco1)c1ccc2c(c1)N(Cc1ccccc1)C(=O)c1ccccc1S2(=O)=O | 68% |

| SMILES | survival |
| --- | --- |
| COC(=O)c1ccc(C(=O)OC)c(NC(=O)c2ccc(-c3ccccc3)s2)c1 | 126% |
| O=C(Nc1ccc(NC(=O)c2cc3ccccc3o2)cc1)c1ccccc1 | 86% |
| CC(=O)Nc1ccc(-n2cc3c(c2-c2ccc(C)cc2)c(=O)n(C)c(=O)n3C)cc1 | 92% |
| COc1ccc(NC(=O)c2cccn2-c2nnc(N3CCCCC3)s2)c(OC)c1 | 98% |
| Cc1ccc(NC(=O)C2CCN(c3nn4c(=O)cc(C)nc4s3)CC2)cc1 | 104% |
| CC(=O)N1CCc2cc(Br)cc(S(=O)(=O)NCCc3cccc(C)c3)c21 | 75% |
| COc1cccc(NC(=O)Nc2ccc3snnc3c2)c1 | 68% |
| COc1ccc(OC)c(CCNc2ncnc3onc(-c4ccc(Cl)cc4)c23)c1 | 94% |
| Cc1ccc(C2=CC(c3c(F)cccc3Cl)n3ncnc3N2)cc1C (configuration not stated) | 64% |
| CCc1ccc(OCCSc2nc3ccccc3n2CC(=O)N2CCCCC2)cc1 | 40% (active) |
| CCCOC(=O)c1cccc(Nc2nc(CCC)cc(=O)[nH]2)c1 | 10% (active) |
| Cc1oc(-c2cccc(Cl)c2)nc1CSCC(=O)O | 75% |
| CCOc1ccc(C(=O)OCc2cc(=O)n3nc(C4CC4)sc3n2)cc1 | 80% |
| O=C(NCCS(=O)(=O)N1CCN(c2ccccc2F)CC1)C1CC(=O)N(c2ccc(F)cc2)C1 (configuration not stated) | 90% |
| Cc1ccc2c(c1)C(=O)C(=O)N2Cc1ccc(OC(C)C)cc1 | 120% |
| Cc1ccc(C)c(N2CCN(C(=O)Cn3cnc4sc(C)c(S(=O)(=O)N5CCN(c6ncccn6)CC5)c4c3=O)CC2)c1 | 67% |
| COc1ccc(CNC(=O)c2nc(SC(C)C)ncc2Cl)cc1 | 114% |
| CCC(C)Cn1c(/C=C/c2ccccc2)nc2ccccc21 (configuration not stated) | -1% (active) |
| COc1cc(/C=C(\C#N)C(=O)Nc2ccc(C)cc2)ccc1OCc1cc(=O)n2nc(C)sc2n1 | 78% |
| O=C(Nc1ccccc1C(=O)OCc1cc(=O)n2c3c(sc2n1)CCCC3)c1ccc(Cl)cc1 | 0% (active) |
| COc1cc(NC(=O)Cn2nc(C(F)(F)F)c3c2CCC3)cc(OC)c1OC | 130% |
| COc1ccccc1-c1nnc(SCCOc2ccccc2C)o1 | 73% |
| COc1ccc(NC(=O)NCCc2c(C)nn(C)c2C)c(OC)c1 | 90% |

| SMILES | survival |
| --- | --- |
| CCCc1ccc(OCC(=O)Nc2sc3c(c2C(=O)OC)CCCCC3)cc1 | 38% (active) |
| CCc1ccc(NC(=O)CSc2cn(CC(=O)N3CCOCC3)c3ccccc23)cc1 | 86% |
| Nc1nnc(SCC(=O)C2CC2)s1 | 80% |
| Cc1ccc(C)c(N2CCN(C(=O)C3CCN(Cc4nc(-c5cccc(Cl)c5)oc4C)CC3)CC2)c1 | 47% |
| O=S(=O)(Nc1ccc(-c2ccc(N3CCCC3)nn2)cc1)c1ccc(C(F)(F)F)cc1 | 72% |
| Cc1ccccc1NC(=O)Nc1csc2c1CCCC2 | 29% (active) |
| COc1cc(C(=O)N2CCc3ccccc32)cc(OC)c1OC | 104% |
| CCc1nc(C)cn1S(=O)(=O)c1ccc(Cl)c(Cl)c1OC | 71% |
| COc1cccc(-n2c(=O)c3sc4ccccc4c3n(CC(=O)Nc3ccc(F)cc3F)c2=O)c1 | 64% |
| CC1CCc2c(sc3ncnc(NCCOCCO)c23)C1 (configuration not stated) | 98% |
| Cc1ccc(C)c(S(=O)(=O)Nc2ccc3c(c2)CCCN3C(=O)c2cccs2)c1 | 47% (active) |
| Cc1cc(C)n(-c2nc3ccccc3nc2Nc2ccc(Cl)c(C(=O)OC(C)C)c2)n1 | 99% |
| O=C(NCCCN1CCCCC1)c1[nH]c2ccccc2c1Sc1ccc(Cl)cc1 | 7% (active) |
| CC1CCCN(C(=O)c2cc3c(=O)n(C)c4ccccc4c3s2)C1 (configuration not stated) | 138% |
| Cc1ccc(C(=O)CSc2nnc(CSc3nc(C)cc(C)n3)n2C)cc1 | 88% |
| CCN(C(=O)c1cn(CC(C)C)c(=O)c2cc(OC)c(OC)cc12)c1cc(OC)ccc1OC | 55% |
| CCOC(=O)c1ccc(-n2c(CCC(=O)O)ccc2-c2ccc(Br)cc2)cc1 | 19% (active) |
| CCc1ccc(CN(Cc2ccco2)C(=O)c2ccccc2Cl)cc1 | 46% (active) |
| COc1ccc(-c2cc(C(=O)Oc3ccccc3)c3cc(C)ccc3n2)cc1 | 9% (active) |
| CCOc1ccc(NS(=O)(=O)c2ccc3c4c(cccc24)C(=O)N3)cc1 | 83% |
| Cc1cccc(N2CCN(C(=O)c3cnc4c(C)cccn4c3=O)CC2C)c1 (configuration not stated) | 32% (active) |
| Cc1ccc(N2CC(NC(=O)/C=C\c3ccc4c(c3)OCO4)CC2=O)cc1 (configuration not stated) | 91% |
| Cc1ccc2c(c1)-c1onc(C(=O)N3CCN(c4cc(C)ccc4C)CC3)c1CO2 | 66% |

| SMILES | survival |
| --- | --- |
| CC(=O)c1ccc(NC(=O)COc2ccccc2-c2nc(C)no2)cc1 | 95% |
| COc1ccc(CCNC(=O)c2ccc3c(c2)CCN3S(=O)(=O)c2ccccc2)cc1OC | 88% |
| CCNc1nc2c(c(=O)n(C)c(=O)n2C)n1CC(O)COc1ccccc1 (configuration not stated) | 61% |
| CC(C)NC(=O)c1nn(C)c2c1CS(=O)(=O)c1ccccc1-2 | 51% (active) |
| CCc1ccc(C(=O)c2cn(CC(=O)Nc3ccc(Cl)cc3)c3cc4c(cc3c2=O)OCO4)cc1 | 146% |
| CCOc1ccc(CCNC(=O)c2cc3c(=O)oc4ccc(C)cc4c3s2)cc1OCC | 67% |
| O=C(OCc1cc(=O)n2nc(-c3cccs3)sc2n1)c1cccc(F)c1 | 77% |
| N#C/C(=C/c1ccc(-c2cc(C(=O)O)ccc2Cl)o1)C(=O)NCCc1c[nH]c2ccccc12 | 12% (active) |
| Cc1cc(NC(=O)CN2CCC(O)CC2)nc2c1c(=O)oc1ccccc12 | 83% |
| CCOc1ccc(-c2nn(CC(=O)NC3CCCC3)c3c2cnc2ccc(F)cc23)cc1 | 144% |
| COc1ccccc1Cn1c(C2CC(=O)N(c3ccccc3OC)C2)nc2ccccc21 (configuration not stated) | 49% |
| CCCc1cc(N2CCN(c3cccc(C)c3C)CC2)n2cnnc2n1 | 52% |
| CCn1cc2nc(SCc3ccccc3Cl)n(CCc3ccccc3)c(=O)c2n1 | 74% |
| CC(C)(C)c1ccc(C(=O)Nc2nc3nc(-c4ccccc4)cc(=O)n3[nH]2)cc1 | 94% |
| COc1ccc(N2CCN(S(=O)(=O)CCNC(=O)c3ccc(C(F)(F)F)cc3)CC2)cc1 | 99% |
| CCOc1ccc(NC(=O)CSc2oc(-c3ccc(F)cc3)nc2S(=O)(=O)c2ccc(C)cc2)cc1 | 63% |
| CCCCn1c(=NC(=O)c2c(-c3c(F)cccc3Cl)noc2C)c(C(=O)OCC)cc2c(=O)n3ccccc3nc21 | 170% |
| CCOc1ccc(NC(=O)CSc2ncn[nH]2)cc1 | 67% |
| CCOC(=O)c1cccc(NC(=O)N2CCOCC2)c1 | 80% |
| Cc1ccc2sc(NC(=O)c3ccc4c(c3)OCCO4)nc2c1C | 92% |
| CCc1ccc(Cn2c(CNS(=O)(=O)c3ccc4c(c3)CCCC4)nc3cccnc32)cc1 | 102% |
| CCOC(=O)c1cc(OC(=O)c2cc(OC)cc(OC)c2)n(-c2ccccc2)n1 | 62% |
| Cc1cc(=O)[nH]c2nnc(SCC(=O)Nc3ccc(OC(F)(F)F)cc3)n12 | 74% |
